Results published in the supplement of paper PMC10849652.
The full data set covers some 7,900 targets. This sample favours those with a hit. About 0.6% of all pairs of compound and target were hits.

Legend:
Experiment in all cases: log2 fold change, soluble protein after heating vs DMSO (PISA); higher = thermal stabilisation; K562 cells, 10 uM, 30 min; active = over 0.2 and 3.5 SD of the protein, either way, in both replicates (recomputed)
IRAK-1-4 Inhibitor I = compound: C1COCCN1CCN2C3=CC=CC=C3N=C2NC(=O)C4=CC(=CC=C4)[N+](=O)[O-] [IRAK-1-4 Inhibitor I]
Procedure, shortened: (§1)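 Thermal stability values are relative to control samples and come from duplicates. They are expressed as log2 fold changes. For measurement, K562 cells (2×10^6 cells/mL) received 10 μM compound for 30 min, and aliquots were heated for 3 min over 48°C-58°C, pooled, and extracted at 4°C in PBS with 0.5% NP-40. Soluble protein, the supernatant after 21,000xg for 90 min, was quantified by TMTpro 16plex LC-MS/MS with equalised channel sums.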

ibrutinib = compound: C=CC(=O)N1CCC[C@@H](n2nc(-c3ccc(Oc4ccccc4)cc3)c3c(N)ncnc32)C1 [ibrutinib]
Procedure, shortened: as §1

[1] = compound: CC(=O)c1cnc2ccc(-c3cc(Cl)c(O)c(Cl)c3)nc2c1N[C@H]1CC[C@H](CN(C)C)CC1
Procedure, shortened: as §1

ralimetinib = compound: CC(C)(C)Cn1c(N)nc2ccc(-c3[nH]c(C(C)(C)C)nc3-c3ccc(F)cc3)nc21 [ralimetinib]
Procedure, shortened: as §1

[2] = compound: CC(C)(O)CC(=O)NCCn1ccc2ncnc(Nc3ccc(Oc4cccc(C(F)(F)F)c4)c(Cl)c3)c21
Procedure, shortened: as §1

[3] = compound: CC(C)C1=C2N=C(C=C(N2N=C1)NCC3=CC=CC=C3)NCCCCCCN
Procedure, shortened: as §1

[4] = compound: CC(C)C[C@@H](C=O)NC(=O)[C@H](CC(C)C)NC(=O)[C@H](CC(C)C)NC(=O)OCc1ccccc1
Procedure, shortened: as §1

pinometostat = compound: CC(C)N(C[C@H]1O[C@@H](n2cnc3c(N)ncnc32)[C@H](O)[C@@H]1O)[C@H]1C[C@@H](CCc2nc3cc(C(C)(C)C)ccc3[nH]2)C1 [pinometostat]
Procedure, shortened: as §1

[5] = compound: CC1=C(C(CC(=O)N1)C2=CC=C(C=C2)C(F)(F)F)C(=O)NC3=C(C=C4C(=C3)C=NN4)F
Procedure, shortened: as §1

[6] = compound: CC1=C(C2=C(C=C1)C(=O)C3=CC=CC=C3N2CCCN)C
Procedure, shortened: as §1

Measured: log2 fold change

DHPS (UniProt P49366)
Sequence of UniProt P49366 (P49366 whole entry, looked up): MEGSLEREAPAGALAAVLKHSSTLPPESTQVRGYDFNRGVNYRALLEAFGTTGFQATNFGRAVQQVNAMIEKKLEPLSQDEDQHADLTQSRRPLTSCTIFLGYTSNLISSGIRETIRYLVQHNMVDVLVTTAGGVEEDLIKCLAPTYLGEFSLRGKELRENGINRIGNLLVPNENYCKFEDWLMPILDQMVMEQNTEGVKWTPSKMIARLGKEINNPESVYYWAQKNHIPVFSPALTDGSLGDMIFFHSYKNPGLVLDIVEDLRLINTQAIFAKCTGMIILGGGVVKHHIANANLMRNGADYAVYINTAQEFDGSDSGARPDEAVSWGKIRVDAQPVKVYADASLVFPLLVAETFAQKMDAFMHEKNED
inactive: IRAK-1-4 Inhibitor I 0.011 | ibrutinib -0.004 | [1] 0.02 | ralimetinib -0.04 | [2] -0.043 | [3] 0.047 | [4] -0.012 | pinometostat -0.095 | [5] 0.008 | [6] -0.027

CUX1 isoform 3 (UniProt P39880)
Sequence of UniProt P39880 (P39880 whole entry, looked up): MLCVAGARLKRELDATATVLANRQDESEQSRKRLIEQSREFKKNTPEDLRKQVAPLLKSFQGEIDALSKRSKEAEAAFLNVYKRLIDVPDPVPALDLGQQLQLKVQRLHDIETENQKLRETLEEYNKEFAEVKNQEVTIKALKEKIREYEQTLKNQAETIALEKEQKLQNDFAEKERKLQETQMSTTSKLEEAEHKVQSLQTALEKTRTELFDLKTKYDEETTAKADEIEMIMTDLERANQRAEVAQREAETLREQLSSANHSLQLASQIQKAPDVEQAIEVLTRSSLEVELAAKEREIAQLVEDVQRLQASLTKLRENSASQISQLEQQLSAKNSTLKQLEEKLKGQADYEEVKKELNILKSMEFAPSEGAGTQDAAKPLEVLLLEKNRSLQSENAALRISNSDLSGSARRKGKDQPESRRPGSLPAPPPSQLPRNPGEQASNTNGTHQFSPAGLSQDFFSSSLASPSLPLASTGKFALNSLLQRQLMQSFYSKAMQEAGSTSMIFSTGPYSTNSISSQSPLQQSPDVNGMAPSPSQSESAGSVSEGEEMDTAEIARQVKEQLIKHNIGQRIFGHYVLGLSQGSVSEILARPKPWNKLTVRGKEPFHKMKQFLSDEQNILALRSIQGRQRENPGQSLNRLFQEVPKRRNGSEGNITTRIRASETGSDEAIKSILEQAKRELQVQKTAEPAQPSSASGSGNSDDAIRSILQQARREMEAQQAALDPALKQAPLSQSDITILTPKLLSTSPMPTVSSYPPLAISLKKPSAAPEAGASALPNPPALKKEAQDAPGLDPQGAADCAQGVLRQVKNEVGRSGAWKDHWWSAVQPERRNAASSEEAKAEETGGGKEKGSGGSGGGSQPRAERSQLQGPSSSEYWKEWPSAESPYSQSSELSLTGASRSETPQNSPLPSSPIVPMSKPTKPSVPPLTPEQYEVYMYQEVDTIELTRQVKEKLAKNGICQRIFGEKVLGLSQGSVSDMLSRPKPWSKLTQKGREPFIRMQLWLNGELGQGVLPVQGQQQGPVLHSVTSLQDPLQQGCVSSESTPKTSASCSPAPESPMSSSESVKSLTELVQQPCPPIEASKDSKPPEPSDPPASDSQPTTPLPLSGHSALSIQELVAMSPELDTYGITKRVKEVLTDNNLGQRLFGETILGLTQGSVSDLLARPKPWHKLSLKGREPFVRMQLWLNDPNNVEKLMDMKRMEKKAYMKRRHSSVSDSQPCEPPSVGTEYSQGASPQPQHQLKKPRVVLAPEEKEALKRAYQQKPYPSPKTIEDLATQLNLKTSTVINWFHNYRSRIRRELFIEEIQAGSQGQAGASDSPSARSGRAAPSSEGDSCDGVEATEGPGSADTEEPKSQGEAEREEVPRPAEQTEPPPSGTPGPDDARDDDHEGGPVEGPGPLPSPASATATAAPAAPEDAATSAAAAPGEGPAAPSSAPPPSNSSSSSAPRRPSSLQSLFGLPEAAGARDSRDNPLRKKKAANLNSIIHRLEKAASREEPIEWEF
inactive: IRAK-1-4 Inhibitor I 0.019 | ibrutinib -0.033 | [1] -0.032 | ralimetinib -0.065 | [2] -0.047 | [3] 0.008 | [4] 0.116 | pinometostat -0.018 | [5] 0.015 | [6] 0.153

FAM122A (UniProt Q96E09)
Sequence of UniProt Q96E09 (Q96E09 whole entry, looked up): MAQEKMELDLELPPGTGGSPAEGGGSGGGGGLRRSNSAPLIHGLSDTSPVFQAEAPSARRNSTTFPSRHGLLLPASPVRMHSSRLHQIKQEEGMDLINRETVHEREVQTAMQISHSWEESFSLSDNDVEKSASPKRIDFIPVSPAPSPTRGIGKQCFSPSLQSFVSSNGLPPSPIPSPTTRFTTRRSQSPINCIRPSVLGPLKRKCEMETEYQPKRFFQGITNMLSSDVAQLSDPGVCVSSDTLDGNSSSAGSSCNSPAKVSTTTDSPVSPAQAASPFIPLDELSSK
inactive: IRAK-1-4 Inhibitor I 0.002 | ibrutinib 0.016 | [1] -0.015 | ralimetinib -0.053 | [2] 0.105 | [3] 0.066 | [4] 0.016 | pinometostat -0.008 | [5] 0.007 | [6] -0.117

EHBP1L1 (UniProt Q8N3D4)
inactive: IRAK-1-4 Inhibitor I -0.044 | ibrutinib -0.054 | [1] -0.077 | ralimetinib 0.083 | [2] -0.001 | [3] -0.034 | [4] 0.05 | pinometostat 0.086 | [5] -0.049 | [6] 0.028

DHCR24 (UniProt Q15392)
Sequence of UniProt Q15392 (Q15392 whole entry, looked up): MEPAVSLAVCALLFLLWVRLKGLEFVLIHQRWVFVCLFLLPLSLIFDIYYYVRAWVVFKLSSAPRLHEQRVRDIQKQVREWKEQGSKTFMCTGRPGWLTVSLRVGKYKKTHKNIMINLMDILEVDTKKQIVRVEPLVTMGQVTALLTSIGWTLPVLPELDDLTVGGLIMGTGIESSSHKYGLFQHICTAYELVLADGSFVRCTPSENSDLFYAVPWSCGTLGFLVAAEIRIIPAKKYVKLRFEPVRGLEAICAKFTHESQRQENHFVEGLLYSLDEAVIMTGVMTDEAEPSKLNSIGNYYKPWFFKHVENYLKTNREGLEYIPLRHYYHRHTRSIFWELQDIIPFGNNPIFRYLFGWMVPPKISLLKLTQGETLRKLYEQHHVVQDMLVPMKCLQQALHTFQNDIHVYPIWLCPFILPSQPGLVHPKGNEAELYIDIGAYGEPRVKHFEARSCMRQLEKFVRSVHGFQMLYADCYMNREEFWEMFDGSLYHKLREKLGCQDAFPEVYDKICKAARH
inactive: IRAK-1-4 Inhibitor I -0.036 | ibrutinib 0.02 | [1] 0.157 | ralimetinib 0.04 | [2] 0.041 | [4] 0.022 | pinometostat 0.05 | [5] -0.104 | [6] 0.212
active: [3] 1.14

ETNK1 (UniProt Q9HBU6)
Sequence of UniProt Q9HBU6 (Q9HBU6 whole entry, looked up): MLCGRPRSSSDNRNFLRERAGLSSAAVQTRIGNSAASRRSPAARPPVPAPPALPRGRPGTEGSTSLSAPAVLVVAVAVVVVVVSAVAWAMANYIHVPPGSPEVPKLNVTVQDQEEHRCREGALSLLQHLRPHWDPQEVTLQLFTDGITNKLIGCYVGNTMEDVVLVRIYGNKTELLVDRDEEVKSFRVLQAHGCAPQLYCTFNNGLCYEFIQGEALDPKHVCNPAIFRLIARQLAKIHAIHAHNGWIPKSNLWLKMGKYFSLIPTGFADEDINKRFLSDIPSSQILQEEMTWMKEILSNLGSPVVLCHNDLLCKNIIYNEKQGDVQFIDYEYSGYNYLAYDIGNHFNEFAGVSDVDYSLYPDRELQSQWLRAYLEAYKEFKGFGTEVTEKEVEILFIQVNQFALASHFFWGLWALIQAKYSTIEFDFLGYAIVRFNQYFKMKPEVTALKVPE
inactive: IRAK-1-4 Inhibitor I 0.035 | ibrutinib -0.05 | [1] 0.044 | ralimetinib -0.017 | [2] -0.205 | [3] 0.087 | [4] 0.043 | pinometostat 0.019 | [5] -0.015 | [6] 0.079

EXOC5 (UniProt O00471)
Sequence of UniProt O00471 (O00471 whole entry, looked up): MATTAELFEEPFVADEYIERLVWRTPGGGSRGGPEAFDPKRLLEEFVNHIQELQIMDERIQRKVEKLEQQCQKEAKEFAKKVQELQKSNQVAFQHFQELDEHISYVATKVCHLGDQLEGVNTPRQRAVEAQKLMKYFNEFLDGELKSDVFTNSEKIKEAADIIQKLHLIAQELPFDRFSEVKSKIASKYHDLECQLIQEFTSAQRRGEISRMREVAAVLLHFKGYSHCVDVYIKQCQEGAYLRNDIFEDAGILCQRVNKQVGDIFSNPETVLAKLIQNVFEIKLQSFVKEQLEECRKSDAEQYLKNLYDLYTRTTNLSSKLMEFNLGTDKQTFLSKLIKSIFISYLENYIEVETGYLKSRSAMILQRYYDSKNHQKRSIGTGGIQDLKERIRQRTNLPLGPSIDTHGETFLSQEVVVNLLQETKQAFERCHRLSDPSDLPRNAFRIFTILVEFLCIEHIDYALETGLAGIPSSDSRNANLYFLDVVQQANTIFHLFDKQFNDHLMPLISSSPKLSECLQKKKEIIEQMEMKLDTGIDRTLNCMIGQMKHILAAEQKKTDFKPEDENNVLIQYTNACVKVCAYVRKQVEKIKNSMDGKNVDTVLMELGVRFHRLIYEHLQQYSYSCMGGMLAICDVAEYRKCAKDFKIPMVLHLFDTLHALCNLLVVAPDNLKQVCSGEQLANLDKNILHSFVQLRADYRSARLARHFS
active: [3] -0.344
inactive: IRAK-1-4 Inhibitor I -0.062 | ibrutinib -0.002 | [1] -0.01 | ralimetinib 0.015 | [2] -0.03 | [4] 0.014 | pinometostat 0.078 | [5] 0 | [6] -0.061

ECH1 (UniProt Q13011)
Sequence of UniProt Q13011 (Q13011 whole entry, looked up): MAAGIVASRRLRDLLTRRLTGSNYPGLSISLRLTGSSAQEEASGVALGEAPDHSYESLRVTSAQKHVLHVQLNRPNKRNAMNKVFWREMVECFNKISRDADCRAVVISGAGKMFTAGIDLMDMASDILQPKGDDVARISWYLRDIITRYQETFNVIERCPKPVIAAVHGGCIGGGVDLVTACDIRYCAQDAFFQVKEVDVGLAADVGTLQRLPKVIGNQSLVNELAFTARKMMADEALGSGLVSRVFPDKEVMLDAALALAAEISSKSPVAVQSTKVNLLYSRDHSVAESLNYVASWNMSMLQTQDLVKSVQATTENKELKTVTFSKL
inactive: IRAK-1-4 Inhibitor I 0.056 | ibrutinib -0.003 | [1] -0.058 | ralimetinib 0.087 | [2] -0.112 | [3] -0.164 | [4] -0.033 | pinometostat 0.003 | [5] 0.086 | [6] 0.076

FAM117A (UniProt Q9C073)
active: [1] -0.833
inactive: IRAK-1-4 Inhibitor I -0.004 | ibrutinib 0.001 | ralimetinib -0.125 | [2] -0.068 | [3] -0.102 | [4] 0.126 | pinometostat -0.003 | [5] 0.042 | [6] 0.011

EEF1AKNMT (UniProt Q8N6R0)
active: pinometostat 0.354
inactive: IRAK-1-4 Inhibitor I -0.081 | ibrutinib -0.116 | [1] -0.026 | ralimetinib 0.141 | [2] -0.097 | [3] -0.199 | [4] 0.127 | [5] -0.029 | [6] 0.13

DFFB (UniProt O76075)
Sequence of UniProt O76075 (O76075 whole entry, looked up): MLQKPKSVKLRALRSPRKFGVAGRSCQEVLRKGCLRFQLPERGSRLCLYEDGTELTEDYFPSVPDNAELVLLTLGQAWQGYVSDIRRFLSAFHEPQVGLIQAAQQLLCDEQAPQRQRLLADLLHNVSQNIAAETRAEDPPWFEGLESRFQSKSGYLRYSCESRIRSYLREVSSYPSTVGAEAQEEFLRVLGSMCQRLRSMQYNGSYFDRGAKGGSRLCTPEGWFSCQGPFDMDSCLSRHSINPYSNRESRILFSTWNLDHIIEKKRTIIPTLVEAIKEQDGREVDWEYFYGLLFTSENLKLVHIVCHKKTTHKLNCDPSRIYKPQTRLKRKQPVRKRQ
inactive: IRAK-1-4 Inhibitor I -0.002 | ibrutinib -0.047 | [1] 0.011 | ralimetinib 0.005 | [2] -0.148 | [3] 0.066 | [4] 0.045 | pinometostat 0.008 | [5] -0.052 | [6] 0.009

DNAJB12 (UniProt Q9NXW2)
inactive: IRAK-1-4 Inhibitor I -0.026 | ibrutinib 0.004 | [1] -0.013 | [2] -0.032 | [3] -0.012 | [4] 0.076 | pinometostat 0.021 | [5] 0.05 | [6] 0.022
active: ralimetinib -0.767

ECPAS (UniProt Q5VYK3)
inactive: IRAK-1-4 Inhibitor I -0.117 | ibrutinib -0.09 | [1] 0.009 | ralimetinib 0.082 | [2] -0.139 | [3] -0.094 | pinometostat 0.055 | [5] 0.021 | [6] 0.092
active: [4] 0.564

DHRS7B (UniProt Q6IAN0)
inactive: IRAK-1-4 Inhibitor I 0.027 | ibrutinib -0.017 | [1] -0.063 | ralimetinib 0.23 | [2] 0.055 | [3] 0.115 | [4] -0.113 | pinometostat -0.055 | [5] -0.049 | [6] -0.003

CYP51A1 (UniProt Q16850)
inactive: IRAK-1-4 Inhibitor I -0.129 | ibrutinib 0.039 | [1] -0.028 | ralimetinib 0.064 | [2] 0.245 | [4] 0.07 | pinometostat 0.045 | [5] -0.013 | [6] -0.006
active: [3] 0.782

DCTN1 isoform 4 (UniProt Q14203)
active: [3] -0.303
inactive: IRAK-1-4 Inhibitor I -0.101 | ibrutinib -0.02 | [1] -0.001 | ralimetinib 0.114 | [2] -0.086 | [4] 0.07 | pinometostat 0.138 | [5] -0.002 | [6] 0.019

DNAJB1 (UniProt P25685)
inactive: IRAK-1-4 Inhibitor I -0.059 | ibrutinib -0.011 | [1] -0.017 | ralimetinib 0 | [2] -0.012 | [3] -0.015 | [4] -0.065 | pinometostat -0.086 | [5] -0.004 | [6] 0.022

EHD2 (UniProt Q9NZN4)
inactive: IRAK-1-4 Inhibitor I 0.009 | ibrutinib 0.008 | [1] -0.038 | ralimetinib 0.003 | [2] -0.033 | [3] 0.002 | [4] 0.036 | pinometostat -0.044 | [5] 0.003 | [6] 0.001

DDOST (UniProt P39656)
Sequence of UniProt P39656 (P39656 whole entry, looked up): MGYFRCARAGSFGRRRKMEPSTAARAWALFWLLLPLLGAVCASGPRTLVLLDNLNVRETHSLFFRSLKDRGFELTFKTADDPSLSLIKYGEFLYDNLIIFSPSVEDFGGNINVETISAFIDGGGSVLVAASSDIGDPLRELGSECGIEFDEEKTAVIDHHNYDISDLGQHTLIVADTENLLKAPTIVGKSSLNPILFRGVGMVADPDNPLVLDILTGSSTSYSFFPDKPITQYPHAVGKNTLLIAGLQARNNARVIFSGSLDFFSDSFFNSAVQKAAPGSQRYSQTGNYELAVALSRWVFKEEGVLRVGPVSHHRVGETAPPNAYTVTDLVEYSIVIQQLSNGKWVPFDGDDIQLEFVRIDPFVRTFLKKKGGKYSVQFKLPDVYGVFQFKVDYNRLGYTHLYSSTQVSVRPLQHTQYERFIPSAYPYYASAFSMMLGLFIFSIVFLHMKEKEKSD
inactive: IRAK-1-4 Inhibitor I -0.038 | ibrutinib -0.027 | [1] 0.057 | ralimetinib 0.156 | [2] 0.015 | [3] -0.081 | [4] -0.036 | pinometostat 0.015 | [5] 0.024 | [6] -0.041

DDX4 (UniProt Q9NQI0)
inactive: IRAK-1-4 Inhibitor I -0.033 | ibrutinib -0.046 | [1] -0.035 | ralimetinib -0.063 | [2] 0.203 | [3] 0.02 | [4] 0.239 | pinometostat 0.24 | [5] 0.03 | [6] 0.033

EDC4 (UniProt Q6P2E9)
inactive: IRAK-1-4 Inhibitor I -0.041 | ibrutinib -0.001 | ralimetinib 0.019 | [2] 0.007 | [3] -0.181 | [4] 0.022 | pinometostat 0.05 | [5] -0.016 | [6] -0.032
active: [1] -0.387

FAF2 (UniProt Q96CS3)
inactive: IRAK-1-4 Inhibitor I 0 | ibrutinib -0.026 | [1] -0.034 | ralimetinib 0.103 | [2] -0.029 | [3] -0.044 | [4] 0.03 | pinometostat 0.053 | [5] 0.008 | [6] 0.044

EEA1 (UniProt Q15075)
inactive: IRAK-1-4 Inhibitor I 0.037 | ibrutinib 0.002 | [1] 0.02 | ralimetinib -0.068 | [2] 0.013 | [3] 0.025 | [4] -0.022 | pinometostat -0.041 | [5] 0.001 | [6] -0.004

DCAF13 (UniProt Q9NV06)
inactive: IRAK-1-4 Inhibitor I -0.079 | ibrutinib 0.019 | [1] 0.101 | ralimetinib 0.077 | [2] 0.032 | [3] -0.078 | [4] 0.165 | pinometostat 0.263 | [5] 0.037 | [6] -0.33

F5 (UniProt P12259)
inactive: IRAK-1-4 Inhibitor I 0.006 | ibrutinib 0.064 | [1] 0.003 | ralimetinib -0.042 | [2] 0.168 | [3] -0.088 | [4] 0.001 | pinometostat -0.016 | [5] -0.017 | [6] -0.129

EIF4G1 isoform 8 (UniProt Q04637)
inactive: IRAK-1-4 Inhibitor I -0.124 | ibrutinib -0.148 | [1] -0.3 | ralimetinib 0.057 | [2] -0.053 | [3] -0.387 | [4] 0.046 | pinometostat 0.149 | [5] 0.096 | [6] 0.018

EMD (UniProt P50402)
inactive: IRAK-1-4 Inhibitor I 0.039 | ibrutinib 0.009 | [1] -0.021 | ralimetinib -0.004 | [2] 0.028 | [3] -0.114 | [4] 0.034 | pinometostat 0.013 | [5] 0.021 | [6] -0.042

FAM118B (UniProt Q9BPY3)
inactive: IRAK-1-4 Inhibitor I 0.039 | ibrutinib 0.073 | [1] -0.118 | ralimetinib 0.051 | [2] -0.199 | [3] -0.145 | [4] 0.065 | pinometostat -0.024 | [5] 0.014 | [6] 0.042

DDX46 (UniProt Q7L014)
inactive: IRAK-1-4 Inhibitor I -0.113 | ibrutinib -0.034 | [1] -0.299 | ralimetinib -0.095 | [2] -0.18 | [3] -0.034 | [4] 0.026 | pinometostat -0.066 | [5] -0.107 | [6] 0.152

ELOVL1 (UniProt Q9BW60)
inactive: IRAK-1-4 Inhibitor I 0.079 | ibrutinib -0.006 | [1] 0.018 | ralimetinib 0.029 | [2] -0.197 | [4] 0.036 | pinometostat 0.063 | [5] 0.016 | [6] 0.099
active: [3] -0.628
